Laboratory results taken from PubChem BioAssay AID1239 (SRMLSC, 2008).
Out of some 190,000 compounds screened, about 3,100 (1.6%) were called active. For the sample, actives were picked, then their nearest neighbours and some compounds at random. Values without a mark were called inactive. No stated cut-off is given here; in the data, active means fold change above about 3.3; inconclusive means no clear call, values can overlap the other calls; inactive means below that.

Assay: NF-kB upregulation, human neuronal cells – cell-based, HTS, primary screen (AID 1239)
Settings: NF-kB reporter expression, at 12.5 µM, active compounds read high

| Compound | fold change |
| --- | --- |
| COc1ccc(C(=O)NC2CCN(C(=S)Nc3ccccc3)CC2)cc1 | 1.12 |
| O=[N+]([O-])c1cccc(/C([O-])=C(/C(=S)Nc2ccccc2F)[n+]2ccccc2)c1 | 1.02 |
| COc1cc(OC)cc(C(=O)OCC(=O)Nc2ccc(F)cc2F)c1 | 1.18 |
| Cc1cc(C(=O)NCCCc2ccccc2)no1 | 1.33 |
| NC(=O)N1CCc2ccccc21 | 1.08 |
| O=C1CN(C(=O)CN2C(=O)NC3(CCCCC3)C2=O)c2ccccc2N1 | 1.43 |
| Cc1csc(NC(=S)Nc2cccc(Cl)c2)n1 | 3.32 (active) |
| COc1ccc(-c2csc(Nc3ccccn3)n2)cc1 | 7.56 (active) |
| COc1ccc2nc(Nc3nc(-c4cc5ccccc5oc4=O)cs3)sc2c1 | 1.2 |
| Cc1cccc(NC(=O)c2cc([N+](=O)[O-])ccc2N2CCN(C)CC2)c1 | 0.95 |
| O=C(COc1ccccc1[N+](=O)[O-])NC1CC1 | 1.17 |
| O=c1nc(N/N=C/c2ccco2)cn[nH]1 | 1.22 |
| CCOc1ccc(-c2nnc(-c3ccco3)o2)cc1 | 2.85 |
| COc1ccc(/C=C(\C#N)C(=O)ONC2=NCCCCC2)cc1 | 1.26 |
| COc1cccc(/C=C/C(=O)Nc2ccc3c(c2)OCCO3)c1 | 6.74 (active) |
| O=c1[nH]c(CCl)nc2cc(-c3ccc(Cl)cc3)sc12 | 4.29 (active) |
| COC(=O)C(C)NC(=O)COc1ccc2ccccc2c1 (stereo not drawn) | 1.1 |
| O=C(CSCc1ccccc1)N1CCc2ccccc21 | 5.86 (active) |
| COc1ccc(C2=Nc3cc(C)ccc3OC2)cc1 | 6.75 (active) |
| CCOc1cccc(/C=N/N2C(=O)CSC2=S)c1O | 1.38 |
| O=C(Nc1nc(-c2ccncc2)cs1)C1COc2ccccc2O1 (stereo not drawn) | 1.25 |
| Cc1c(Br)ccc(NC(=O)COc2ccccc2C(N)=O)c1C | 1.08 |
| COc1ccc(N2CCN(c3ccc([N+](=O)[O-])cc3Cl)CC2)cc1 | 0.93 |
| COCCOC(=O)C1=C(C)NC(=O)CC1c1cc2c(cc1Br)OCO2 (stereo not drawn) | 0.99 |
| CN(c1ccc(C(=O)NCc2ccccn2)cc1)S(C)(=O)=O | 1.11 |
| Clc1ccc2nc(CSc3ccccc3)cn2c1 | 3.83 (active) |

| Compound | fold change |
| --- | --- |
| O=C(c1cccc(C(=O)N2CCc3ccccc32)n1)N1CCc2ccccc21 | 0.82 |
| COc1cccc2sc(NNC(=O)c3nc4ccccc4s3)nc12 | 1.13 |
| CC1(C)CC(=O)CC2(C1)NCC(c1ccccc1Cl)c1c2[nH]c2ccccc12 (stereo not drawn) | 0.75 |
| O=C(OCc1ccc([N+](=O)[O-])cc1)c1ccccn1 | 1.29 |
| COc1ccc(CNC(=O)COC(=O)/C=C/c2ccc(S(=O)(=O)N3CCOCC3)cc2)cc1 | 1 |
| COc1ccc2nc(Nc3nc(-c4ccncc4)cs3)sc2c1 | 1.6 |
| O=C(O)CSCC(=O)Nc1ccc(C(F)(F)F)cc1 | 1.18 |
| CCN1CCN(c2ccc([N+](=O)[O-])cc2C(=O)c2ccc(Cl)cc2)CC1 | 1.37 |
| CCOc1cccc(/C=C/c2ccc3ccccc3n2)c1OC(C)=O | 4.82 (active) |
| COC(c1ccccc1)c1nnc(CCC(=O)N2CCN(CCOc3ccccc3)CC2)o1 (stereo not drawn) | 1.23 |
| CCOc1ccc2cc(C#N)c(SCC(=O)OC)nc2c1 | 5.87 (active) |
| CCOC(=O)c1ccc(NC2Nc3cc(C)nn3S2)cc1 (stereo not drawn) | 1.14 |
| COc1ccc(C(=S)Nc2ccccc2)cc1 | 1.98 |
| CS(=O)(=O)c1sc2nc(-c3ccccc3)cc(-c3ccccc3)c2c1N | 1.16 |
| O=C(c1cc(-c2cccs2)on1)N1CCCCC1 | 5.06 (active) |
| O=C(Nc1nc(-c2ccc(-c3ccccc3)cc2)cs1)c1cnccn1 | 1.35 |
| COc1ccc(-c2cc(C)nc3nc(N)nn23)cc1 | 1.23 |
| Cc1cc(OCC(=O)NC2CCN(C)CC2)ccc1[N+](=O)[O-] | 0.99 |
| Cc1cc(=O)oc(C)c1C(=O)N1CCCCC1 | 1.16 |
| CC(C)C(=O)Nc1ccc2oc(=O)ccc2c1 | 1.14 |
| COc1ccc(CCNc2nc(-c3cccc(NC(C)=O)c3)cs2)cc1OC | 0.5 |
| CCCC(O)(CCC)C(=O)NN(C(=O)CCl)c1cccc(C)c1 | 0.5 |
| CC(C)CCN1CCN(Cc2ccc(C(F)(F)F)cc2)CC1CCO (stereo not drawn) | 0.9 |
| O=C(/C=C/c1ccc(N2CCOCC2)cc1)c1ccccc1 | 4.09 (active) |
| Cc1cccc(CSc2nnc(NC(=O)CSc3nnc(C)s3)s2)c1 | 1.18 |
| O=C(NCc1ccccc1)[C@H]1C[C@@H]1[C@H](NP(=O)(c1ccccc1)c1ccccc1)c1ccccc1 | 0.77 |

| Compound | fold change |
| --- | --- |
| CCOC(=O)Cn1nnnc1C | 0.94 |
| N/C(=N\OC(=O)N1c2ccccc2Sc2ccccc21)c1ccc(Br)cc1 | 1.29 |
| CCOc1ccc2nc(SC(CC)C(=O)Nc3cc(C)on3)sc2c1 (stereo not drawn) | 0.94 |
| COc1ccc(NC(=O)Nc2ccc3nc(C)c(C)nc3c2)cc1 | 0.77 |
| N/C(=N\OC(=O)CC1CCCCC1)c1ccccc1 | 1.45 |
| CC(C)C(=O)Nc1cccc(C(=O)Nc2ccc3c(c2)OCO3)c1 | 4.07 (active) |
| CCC1C/C(=C/c2cccs2)C(=O)/C(=C/c2cccs2)C1 (stereo not drawn) | 1.07 |
| CCOC(=O)/C(C#N)=C/c1ccc(N2CCCCC2)cc1 | 3.43 (active) |
| COc1ccccc1N1CCN(C(=O)c2cc(-c3ccc(Br)cc3)on2)CC1 | 1.31 |
| O=C(Cc1c[nH]c2ccccc12)OCCOC(=O)Cc1c[nH]c2ccccc12 | 1.43 |
| CC(C)C(=O)Nc1cccc(NC(=O)c2ccc([N+](=O)[O-])cc2Cl)c1 | 1.13 |
| CC1CCCN(CC(O)COc2ccc3c(c2)OCO3)C1 (stereo not drawn) | 1.2 |
| Cc1cc(C)n(CCNCc2c(C(=O)N3C[C@@H](C)O[C@@H](C)C3)nc3ccc(Cl)cn23)n1 | 0.98 |
| COC(=O)CSc1nc(C)c2ccc(OC)cc2n1 | 1.13 |
| CNc1nccc(-c2ccc(Cl)cc2)c1C#N | 1.47 |
| COCCNc1nc(N)c([N+](=O)[O-])c(NCCO)n1 | 0.91 |
| COc1ccc(CC(=O)NC(C)CCc2ccccc2)cc1 (stereo not drawn) | 1.03 |
| CC(C)(C)n1ncc2c(=O)n(Cc3ccc(Cl)cc3)cnc21 | 1.03 |
| CC(NC(=O)Nc1ccc2c(c1)OCO2)c1ccncc1 (stereo not drawn) | 1.61 |
| CCOc1cnc(C(=O)NNC(=O)c2ccccc2Br)o1 | 1.13 |
| Cc1ccnc(NC(=O)CCC(=O)N(CC(=O)NCc2ccccc2)Cc2ccco2)c1 | 0.85 |
| Cc1cc(=O)n2[nH]c(-c3sccc3-n3c(C)ccc3C)cc2n1 | 1.08 |
| COc1ccc(-c2cn3ccsc3n2)cc1 | 5.24 (active) |
| NS(=O)(=O)c1cc(C(=O)NCCOc2ccccc2)c(Cl)cc1Cl | 0.66 |
| O=C(Nc1nnc(CCc2ccccc2)s1)C1CCCO1 (stereo not drawn) | 1.38 |
| COc1c(Cl)cc(C(=O)Nc2ccc(Cl)cn2)cc1Cl | 1.49 |

| Compound | fold change |
| --- | --- |
| O=C(NCc1cccnc1)c1cccc(-c2cc3ccccc3oc2=O)c1 | 0.93 |
| NC(N)=N/N=C/c1ccc(Cl)c([N+](=O)[O-])c1 | 1.03 |
| COC(=O)c1sc(NC(=O)c2csc3c2CCCC3)nc1C | 4.92 (active) |
| COc1ccc(Nc2ncc(F)c(N3CCOCC3)n2)cc1 | 3.96 (active) |
| COc1ccc(OC)c(C(=O)c2ccc(C(=O)N3CCN(Cc4csc(C)n4)CC3)cc2)c1 | 1.07 |
| O=C(CSc1cccc[n+]1[O-])c1ccc(-c2ccccc2)cc1 | 2.45 |
| COc1ccc(N2C(=O)/C(=C\c3ccco3)N=C2SCC(N)=O)cc1Cl | 1.3 |
| C/C(=N\Nc1ncc(Cl)cc1Cl)c1cccs1 | 4.91 (active) |
| Cc1ccc(Cn2ccc(NC(=O)c3cc(C(C)C)on3)n2)cc1 | 1.16 |
| Cc1ccc(-c2cn3cc([N+](=O)[O-])ccc3n2)cc1 | 4.75 (active) |
| Cc1ccc(-n2c(C)cc(C(=O)CN3C(=O)C(=O)N(C4CCCC4)C3=O)c2C)cc1 | 0.71 |
| CN(C)c1ccnc(Nc2ccc(F)cc2)c1C#N | 1.02 |
| CCn1c(CSCc2c(Cl)cccc2Cl)n[nH]c1=S | 1.06 |
| COc1ccc(OC)c(S(=O)(=O)NCCC(C)C)c1 | 1.13 |
| COCCSc1nnc(NC(=O)c2cc(OC)c(OC)cc2[N+](=O)[O-])s1 | 1.11 |
| COc1cccc(-c2nc(S(=O)(=O)c3ccccc3)c(N3CCOCC3)o2)c1 | 1.11 |
| O=C(c1ccc2c(c1)N(Cc1ccc(F)cc1)C(=O)c1ccccc1S2(=O)=O)N1CCN(c2ccccn2)CC1 | 0.68 |
| COc1ccccc1NC(=S)N1CCN(C(c2ccccc2)c2ccccc2)CC1 | 0.89 |
| C=CCn1nc(-c2ccccc2)c2c(C)onc2c1=O | 1.1 |
| O=C1c2ccccc2C(=O)N1CCC(O)C[N+](=O)[O-] (stereo not drawn) | 0.98 |
| CC(C)c1ccc(NC(=O)NC2CCCCC2)cc1 | 5.47 (active) |
| O=C(O)CSCc1nc2ccccc2s1 | 0.98 |
| C1=C(CCNc2ncnc3c2cnn3-c2ccccc2)CCCC1 | 4.63 (active) |
| CNC(=S)Nc1ccc([N+](=O)[O-])cc1 | 1.13 |
| O=C(N/N=C/c1cc2c(cc1Br)OCO2)C1COc2ccccc2O1 (stereo not drawn) | 1.55 |
